High-throughput results deposited in PubChem BioAssay by National Center for Advancing Translational Sciences (NCATS).
The sample as a whole holds a higher share of hits than the screen did.
Cycloheximide cs: counter-screen for Shiga toxin inhibitors: cycloheximide protein synthesis inhibition. max response, %. cell reporter, cycloheximide protein synthesis inhibition counterscreen. actives 12% (n = 300,000); in the data active means max response mostly above about 13%, no sharp cut-off; inactive means mostly below about 14%; further: read at 38.3 µM for the half of the compounds with a filed dose; 0% is about no effect
Sm TGR block: inhibitors of Schistosoma mansoni thioredoxin glutathione reductase; Q962Y6; purified TGR, DTNB reduction, TNB absorbance 405 nm; Potency, µM (top dose mostly 114 µM), for the others: top-dose activity change, negative = inhibition, most hits filed as inhibitors; actives 3% (n = 360,000); further: potency means the concentration at half of the fitted maximal effect; on the % scale 0 is the no-effect control and ±100 the full control effect; nearly all actives have a fitted effect of over 60% in size
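First, TGR (20 nM dispensed) and NADPH were mixed with compound. Second, a 15 min room-temperature incubation followed. Third, further NADPH and then DTNB were added to start the reaction. Finally, TNB absorbance was monitored kinetically.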
LmPK inhibitor: inhibitors of Leishmania mexicana pyruvate kinase; Potency, µM (doses to about 57.5 µM), for the others: top-dose activity change, negative = inhibition, hits mostly inhibitors; Q27686; purified LmPK, Kinase-Glo ATP luminescence, 1 h; AID 1721; actives 0.37% (n = 290,000); further: potency means the concentration at half of the fitted maximal effect; on the % scale 0 is the no-effect control and ±100 the full control effect
Target sequence (Q27686 whole entry, looked up): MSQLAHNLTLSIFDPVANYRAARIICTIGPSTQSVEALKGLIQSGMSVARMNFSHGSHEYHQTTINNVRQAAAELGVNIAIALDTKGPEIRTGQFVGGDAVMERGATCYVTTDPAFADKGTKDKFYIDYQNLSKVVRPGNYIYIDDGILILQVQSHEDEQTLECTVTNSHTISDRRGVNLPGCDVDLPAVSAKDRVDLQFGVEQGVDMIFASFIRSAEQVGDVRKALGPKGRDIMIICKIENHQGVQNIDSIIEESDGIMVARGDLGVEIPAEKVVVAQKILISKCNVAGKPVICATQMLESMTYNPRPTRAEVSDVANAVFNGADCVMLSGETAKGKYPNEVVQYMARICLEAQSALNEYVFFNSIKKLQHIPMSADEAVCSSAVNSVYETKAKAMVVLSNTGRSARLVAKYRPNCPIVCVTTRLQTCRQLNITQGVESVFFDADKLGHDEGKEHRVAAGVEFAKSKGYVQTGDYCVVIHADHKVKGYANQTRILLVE
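Screened at intermediate enzyme activity to detect both inhibitors and activators: LmPK at 0.1 nM, with a 0.5 nM enzyme column as activation reference. PEP 0.5 mM, ADP 0.1 mM; ATP detected by luminescence after 1 h.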
Shiga toxin inh: blocks Shiga toxin action in Vero cells | inhibition, % at 38.7 µM | actives 9.2% (n = 290,000) | Vero cells, Shiga toxin protein synthesis inhibition reporter; in the data active means inhibition mostly above about 28%, no sharp cut-off; inactive means mostly below about 43%; further: 0% is about no effect
Tb PYK inh: T. brucei pyruvate kinase inhibition; Q57TT1; actives 0.12% (n = 410,000); AID 624173; Potency, µM (top dose mostly 76.8 µM), inactives show at the top dose activity, negative = inhibition, actives largely listed as inhibitors; TbPYK enzyme, Kinase-Glo Plus ATP luminescence, 45 min; further: potency means the concentration at half of the fitted maximal effect; on the % scale 0 is the no-effect control and ±100 the full control effect; nearly all actives have a fitted effect of over 50% in size
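Screened from lowest to highest concentration, compounds were pinned into TbPYK/substrate mixtures, and ADP (130 uM final) was added. Plates sat at room temperature for 45 min prior to Kinase-Glo Plus detection by luminescence.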
FBPA Giardia inh: inhibitors of Giardia lamblia fructose-1,6-bisphosphate aldolase; A8B2U2; purified Giardia FBPA; Potency, µM (doses to about 59.6 µM), inactives show top-dose activity, negative = inhibition, usual class: inhibitors; actives 0.71% (n = 290,000); AID 2451; further: potency means the concentration at half of the fitted maximal effect; on the % scale 0 is the no-effect control and ±100 the full control effect; nearly all actives have a fitted effect of over 55% in size
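Giardia FBPA (40 nM reagent) was preincubated 10 min at RT with compound (up to 57.5 uM final), then substrate plus GAPDH/TPI/NAD/arsenate coupling system with diaphorase/resazurin was added; resorufin fluorescence (525/598 nm) was read after 20 min.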
* marks the source's active call; other numbers are inactive results; u = inconclusive; x = no result given. Unless noted, the call rests on the fitted dose curve; in most records, active means well fitted curve in the direction sought with a large enough effect; inconclusive means small, poorly fitted or top-dose-only effect, or another doubt; inactive means no such curve, though single readings can be large; an effect the other way counts as inactive or inconclusive.

SMILES | Cycloheximide cs | Sm TGR block | LmPK inhibitor | Shiga toxin inh | Tb PYK inh | FBPA Giardia inh
CCOC(=O)c1cccnc1SCC(=O)Nc1ccc(C)cc1C | x | 9% | x | x | -5% | x
COc1cccc(NC(=O)c2ccccc2-c2nc(-c3ccccc3)no2)c1 | 19* | -2% | -3% | 28 | -5% | -6%
NS(=O)(=O)c1ccc(NCCCn2ccnc2)c([N+](=O)[O-])c1 | -5 | 0% | -4% | -6 | -1% | -5%
Fc1ccc(CSc2nnc(-c3ccccn3)o2)cc1 | 28* | 1% | 0% | 41* | 6% | -18%
NC(=O)CC(NC(=O)Cc1cccc2ccccc12)c1ccc(N2CCN(c3ccc(F)cc3)CC2)c([N+](=O)[O-])c1 (stereo not drawn) | -4 | 12% | 8% | 13 | -3% | -4%
Cc1nc2ccccc2cc1OCc1ccccc1 | 46* | 10% | 0% | 22 | -8% | -4%
COc1ccc(C2C3=C(N=C4SCC(=O)N42)c2ccccc2CC3)cc1 (stereo not drawn) | 39* | 0% | -10% | 76* | -4% | u
CC(C)C(CC(=O)NCc1ccco1)c1ccco1 (stereo not drawn) | 1 | 22µM* | 6% | -2 | -6% | -18%
CCC(=O)N1CCc2cc(S(=O)(=O)NC(CC(C)C)C(=O)Nc3ccc(CC)cc3)ccc21 (stereo not drawn) | x | 3% | x | x | -3% | x
CCc1ccccc1NC1Nc2cc(C)nn2S1 (stereo not drawn) | 15 | u | 2% | 14 | -17% | -6%
CC(=O)NCCNc1ncnc2ccc(-c3ccccc3C#N)cc12 | x | x | x | x | x | -2%
Cc1ccc(N=Cc2sc(O)c3ccccc23)c(C)c1 | 34* | -7% | -7% | 80* | -10% | 0%
Cc1cc(=O)[nH]c(SCC(=O)NCC2CCCO2)n1 (stereo not drawn) | -4 | 0% | 3% | -5 | -1% | -3%
CCCCN(C)C(=O)CCCc1c[nH]c2ccccc12 | 17* | -7% | 8% | 42* | -6% | 1%
Cc1ccc(NC2c3ncccc3C(=O)N2c2ccccc2C)cc1C (stereo not drawn) | 22* | 4% | -2% | 72* | u | -20%
CCSCc1nc2ccccn2c1Br | 16 | -29% | -6% | -5 | -5% | -17%
O=C(CCCN1C(=O)/C(=C/c2ccccc2)SC1=S)Nc1cccc(O)c1 | 12 | -16% | 0% | 21* | -4% | -7%
CC(=O)Nc1ccc(/C=C/c2ccc3c([N+](=O)[O-])cccc3n2)cc1 | 33* | -2% | 5% | 70* | 4% | -6%
CCOC(=O)c1ccccc1NC(=O)/C=C/C(=O)O | 4 | u | 6% | 1 | -14% | 5%
COc1ccccc1NC(=S)NC(=O)/C=C/c1ccco1 | 7 | 18µM* | 5% | 9 | -10% | -14%
COc1ccc(NCc2n[nH]c(=O)c3ccccc23)cc1 | 15* | -29% | -3% | 19 | -17% | u
CCOC(=O)c1ccc2c(c1)N(Cc1cccc([N+](=O)[O-])c1)C(=O)c1ccccc1S2 | x | 4% | x | x | 3% | x
CCOC(=O)Cc1nnc(NC(=O)CSc2nnc3c(n2)[nH]c2ccccc23)s1 | -2 | 4% | -3% | -8 | 0% | 0%
C=CC1=C(C(=O)O)N2C(=O)C(NC(=O)/C(=N\O)c3csc(N)n3)C2SC1 (stereo not drawn) | x | x | x | x | -10% | u
COc1cccc(CNC(=O)C2CCC(=O)N(CCc3cccc(F)c3)C2)c1 (stereo not drawn) | 2 | 46% | -3% | 13 | -10% | x
SMILES | Cycloheximide cs | Sm TGR block | LmPK inhibitor | Shiga toxin inh | Tb PYK inh | FBPA Giardia inh
CC(=O)c1cccc(NC(=O)Cc2cccs2)c1 | 10 | -34% | 1% | 19 | -1% | -4%
CCCOc1ccc(-c2nonc2NC(=O)c2oc3ccc(C)cc3c2C)cc1OCCC | x | 12% | x | x | 1% | x
Cc1cccnc1NC(=O)Nc1cccc(Cl)c1 | 13 | 3% | 2% | 60* | 0% | -5%
COc1ccc(C(=O)Oc2cc(C)[nH]c(=O)c2[N+](=O)[O-])cc1 | -2 | -5% | -5% | -11 | 0% | 6%
CC(=O)C1=C(O)C(=O)N(CCN2CCOCC2)C1c1ccccc1 (stereo not drawn) | -1 | 32µM* | 0% | 5 | 2% | -14%
CCc1cc2c(=O)[nH]c(-c3ccncc3)nc2s1 | 3 | -2% | -5% | -9 | -21% | -7%
CCCCCSc1nnc2c(n1)[nH]c1c(C)cccc12 | x | 0% | x | x | 0% | x
Cc1ccc(Nc2ncc3c(n2)CC(c2ccco2)CC3=O)c(C)c1 (stereo not drawn) | 3 | -26% | 3% | 52 | -23% | -3%
COc1ccc(N=Cc2c[nH][nH]c2=O)cc1 | -1 | 5% | -7% | -8 | -7% | 0%
CC[C@@H]1CC=C[C@H]2[C@H]1C(=O)N(Cc1ccccc1)[C@H]2c1ccoc1 | 12* | u | 6% | 58* | -10% | -10%
COc1ccc(C(=O)Nc2ccc(NC(=O)c3cccs3)cn2)cc1 | 20* | 3% | -8% | 43 | -1% | u
CC(C)c1ccc(-c2nc3ccccc3s2)cc1 | -1 | 13% | u | -12 | -29% | -9%
Cc1ccc(OCc2cc(=O)n3cc(C)sc3n2)c(C)c1 | x | 6% | x | x | 5% | x
CCn1ccnc1C(O)c1ccc(N(C)C)cc1 (stereo not drawn) | 3 | 10µM* | 8% | 24 | 7% | -10%
CC(C)CC(O)(c1ccccc1)C(CN1CCOCC1)c1ccccc1 (stereo not drawn) | 20* | -10% | -6% | 18 | 1% | -27%
C/C=C1\COC(C(=O)NCc2ccccn2)(C(F)(F)F)C=C1C=C(C)C (stereo not drawn) | 18 | x | x | 3 | x | -9%
O=C(N/N=C/c1ccccc1[N+](=O)[O-])c1cccs1 | 41* | 7% | -13% | 88* | -4% | 0%
C[C@]12CC[C@@H]3c4ccc(O)cc4CC[C@H]3[C@@H]1CCC2OC(=O)CCC1CCCC1 (stereo partly drawn) | x | x | x | x | 1% | x
Oc1ccccc1Nc1ncnc2c1oc1ccccc12 | 39* | -1% | 4% | 46 | 1% | 3%
O=C(NCC1CCN(Cc2cccc(F)c2)CC1)c1cc2ccc3cccnc3c2[nH]1 | x | 5% | x | x | -8% | x
CCN(CC)S(=O)(=O)c1ccc(C(=O)NCCSc2c(-c3ccc(C)cc3)[nH]c3ccccc23)cc1 | x | 8% | x | x | 2% | x
Cc1ccc(NC(=O)COc2ncnc3c(Cl)cc(Cl)cc23)cc1[N+](=O)[O-] | -2 | 4.5µM* | -4% | -8 | 0% | 2%
CCOC(=O)c1c(C)[nH]c(C)c1S(=O)(=O)N(C)CC(=O)N1CCN(c2cccc(Cl)c2)CC1 | x | 6% | x | x | -2% | x
